Experimental data reported in PubChem BioAssay (NCATS).
Results filed as inconclusive are left out. Calls of active or inactive are those of the source. Calls follow the shape of the dose curve; as a rule, active = well fitted cell-killing curve with a large enough effect; inconclusive = small, poorly fitted or top-dose-only effect; inactive = flat fitted curve, though single readings scatter.

Tests used:
[1] = Cell Viability - LYMP2-015 (AID 971); also: nearly all actives have a fitted effect of over 55% in size
Outline: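 Human lymphoblastoid cells (2500/well) in complete medium were preincubated 5 hr at 37 C, then compound-treated 24 hr at 37 C. Intracellular ATP was read by CellTiter-Glo luminescence after 30 min at room temperature; AC50 came from Hill-equation concentration-response fits.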

[2] = Cell Viability - LYMP2-017 (AID 972); also: series mostly up to about 92 µM; nearly all actives have a fitted effect of over 55% in size
Outline: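 Human lymphoblastoid cells (2500/well) were seeded in complete medium, held 5 hr at 37 C, then exposed to compounds for 24 hr at 37 C. Intracellular ATP was read by CellTiter-Glo luminescence after 30 min at room temperature, with AC50 values from Hill-equation fits.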

[3] = Cell Viability - LYMP2-019 (AID 973); also: nearly all actives have a fitted effect of over 55% in size
Outline: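 Human lymphoblastoid cells were seeded at 2500 cells/well, preincubated 5 hr at 37 C, then exposed to compounds for 24 hr at 37 C in complete medium. Intracellular ATP was measured by CellTiter-Glo luminescence; AC50 from Hill fits.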

[4] = Cell Viability - LYMP2-021 (AID 974);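 also: compound exposure lasts 24 hours at 37 °C; nearly all actives have a fitted effect of over 55% in size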
Outline: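 Human lymphoblastoid cells (2500/well) were preincubated 5 hr at 37 C, then exposed to compounds for 24 hr at 37 C in complete medium. Intracellular ATP was read by CellTiter-Glo luminescence; AC50 came from Hill-equation fits of concentration-response data.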

[5] = Cell Viability - LYMP2-023 (AID 975)
Outline: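 Human lymphoblastoid cells (2500/well) were preincubated 5 hr at 37 C, then exposed to compounds for 24 hr at 37 C in complete medium. Cellular ATP was read by CellTiter-Glo luminescence, and AC50 came from Hill-equation fits.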

[6] = Cell Viability - LYMP2-025 (AID 976); also: series mostly up to about 92 µM
Outline: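 Human lymphoblastoid LYMP2-025 cells (2500/well) were pre-incubated 5 hr at 37 C, then treated with compounds for 24 hr at 37 C in complete medium. Viability was read as intracellular ATP by CellTiter-Glo luminescence; AC50 from Hill fits.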

[7] = Cell Viability - LYMP2-002 (AID 977);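 also: series mostly up to about 92 µM; compound exposure lasted 24 h at 37 °C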
Outline: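 Cytotoxicity is scored as concentration-dependent loss of cellular ATP in a human lymphoblastoid line after 24 hr compound treatment at 37 C. AC50 is obtained by modelling concentration-response data with the Hill equation.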

[8] = Cell Viability - LYMP2-006 (AID 978); also: series mostly up to about 92 µM; nearly all actives have a fitted effect of over 60% in size
Outline: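 In this cytotoxicity screen, the human lymphoblastoid line grew in complete medium with test compounds for 24 hr at 37 C. Cellular ATP served as the viability signal.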

[9] = Cell Viability - LYMP2-007 (AID 979);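 also: cells exposed to compound for 24 h before reading; nearly all actives have a fitted effect of over 60% in size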
Outline: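 Human lymphoblastoid cells (2500/well) were plated in complete medium, incubated 5 hr at 37 C, then exposed to compounds for 24 hr at 37 C. Intracellular ATP was read by CellTiter-Glo luminescence after 30 min at room temperature; AC50 from Hill fits.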

[10] = Cell Viability - LYMP2-008 (AID 980); also: nearly all actives have a fitted effect of over 60% in size
Outline: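 Human lymphoblastoid cells (2500/well) were plated, held 5 hr at 37 C, then exposed to compounds for 24 hr at 37 C in complete medium. Intracellular ATP was read by CellTiter-Glo luminescence; AC50 from Hill-fitted concentration-response.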

Measured: outcome

Cc1cc(O)c2c(c1)C(=O)c1cccc(O)c1C2=O
inactive: all assays above
